# Rows were chosen to be rich in hits. Some 2.1% of all compounds tested hit in one or more screens of this group.
# aSyn 5UTR inh – MLPCN primary screen, SNCA 5' untranslated region. alpha-synuclein 5'UTR reporter, inhibitor activity. inhibition, % (tested at 7.5 µM). actives 0.82% (n = 300,000); in the data active = inhibition above about 60%; inconclusive = no clear call, values can overlap the other calls;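 note: H4 neuroglioblastoma cells stably carrying SNCA 5'UTR luciferase fusion; 0% = DMSO wells and 100% = positive control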
# BaF3 tox – counter-screen for JAK2V617F inhibitors: parental Ba/F3 viability inhibitors; CellTiter-Glo ATP luminescence; inhibition, % at 5.6 µM; actives 1.1% (n = 220,000); AID 1486;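 active = inhibition above a per-campaign cutoff, the mean inhibition of all tested compounds plus 3 SD, cut at about 27% in these data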;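 note: 0% = DMSO wells and 100% = JAK Inhibitor I control wells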
# KLF5 inh – kruppel-like factor 5 inhibition | AID 1700 | inhibition, % at 5 µM | actives 0.23% (n = 290,000) | DLD-1 KLF5 promoter-luciferase reporter, luminescence;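 active = inhibition above a per-plate limit of that plate's mean compound inhibition plus 3 SD, cut at about 60% in these data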;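 note: 0% = DMSO wells and 100% = LY294002 at 200 µM; higher means less KLF5 promoter-driven luciferase light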
# Ba/F3 V617F tox – lowers viability of Ba/F3 cells expressing EpoR and JAK2V617F | actives 1.1% (n = 220,000) | AID 1446 | ATP luminescence | inhibition, % at 5.6 µM;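 active = inhibition above the campaign mean plus 3 SD over all tested compounds, cut at about 24% in these data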;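 note: cytokine-independent growth of Ba/F3 cells driven by EpoR plus mutant JAK2; 0% = DMSO-treated cells and 100% = JAK inhibitor I control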
# IEC-6 cytotox – counter-screen for KLF5 inhibitors: cytotoxicity in IEC-6 cells; IEC-6 cytotoxicity, luminescence viability; actives 0.78% (n = 290,000); inhibition, % at 5 µM; AID 1825; in the data active = inhibition above about 22%;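 note: 0% = plate median of test compound wells and 100% = cytotoxic reference compound wells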
# APP transl inh – APP translation inhibition | actives 0.82% (n = 190,000) | inhibition, % at 2 µM | AID 1285 | SH-SY5Y APP 5'UTR-luciferase reporter, luminescence;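 active = inhibition above a set limit, derived from the sample mean plus 3 SD, cut at about 45% in these data; inconclusive = one replicate passes the limit while the other fails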
# * hit, by the source's call; ? = inconclusive; · = no result shown.
SMILES,aSyn 5UTR inh,BaF3 tox,KLF5 inh,Ba/F3 V617F tox,IEC-6 cytotox,APP transl inh
c1ccc(Nc2nc(-c3cccnc3)cs2)nc1,-39,2,-185,1,-5,-194
CCN1CCN(C(=O)Nc2cccc3ccccc23)CC1,-31,3,-20,0,2,57*
CCOc1cc(/C=C(\CC(=O)O)c2nc3ccccc3s2)ccc1OC,18,41*,-5,9,12,-9
Cc1nc(SCCC(=O)O)c2cc(-c3ccccc3)sc2n1,67*,·,32,·,5,·
Cc1ccc(S(=O)(=O)NCc2ccncc2)cc1,-4,47*,-7,37*,8,11
COc1ccc(C(=O)Nc2ccc3[nH]ccc3c2)cc1,66*,·,·,·,·,·
CNC(C)C#Cc1c(-c2cc(OC)c(OC)c(OC)c2)noc1C (configuration not stated),-39,·,17,·,0,·
CCCCCCCc1ccc(-c2ccc(O)cc2)nc1,-28,4,-55,-1,-6,-27
O=C(CSc1n[nH]c(=O)n1-c1cccnc1)Nc1ccccc1,8,·,-20,·,-4,·
O=C(CSc1nnc(Nc2ccccc2)s1)NN1C(=O)NC2(CCCCC2)C1=O,-12,8,-15,2,6,-18
Cc1cccc(C)c1NC(=S)N=Nc1c(O)n(C)c2ccc(S(=O)(=O)N3CCOCC3)cc12,71*,2,-19,-1,-10,20
Oc1ccc(N=Nc2ccc(Br)cc2)c(O)c1,-226,0,-63,-4,29*,·
Cc1cc(-n2c(C)cc(C(=O)CSc3nc(N)cc(=O)[nH]3)c2C)no1,7,8,-12,3,1,·
C/C(=N\Nc1nc2ccccc2[nH]1)c1ccccn1,87*,·,45,·,9,·
CCCOc1ccc(C(=O)N(Cc2cccs2)C2CCS(=O)(=O)C2)cc1 (configuration not stated),5,·,4,·,1,·
Nc1c(C(=O)c2ccccc2)sc2snc(SCC(=O)c3ccccc3)c12,-37,95*,-30,-4,4,-38
CCOC(=O)c1ccccc1Nc1cn(C(C)=O)c2ccccc12,26,6,3,1,1,-6
CC(=O)Nc1sc(NC(=O)c2ccc([N+](=O)[O-])cc2)nc1-c1cccs1,-4,46*,-5,11,8,·
Oc1ccc(/C=N/Nc2ncc(Br)cn2)c(O)c1,0,18,-83,15,1,-19
O=c1c2c3c(sc2n2c(=S)[nH]nc2n1Cc1ccccc1)CN(Cc1ccccc1)CC3,·,7,-11,2,-1,-18
O=[N+]([O-])c1ccc(N=NN(CCO)CCO)cc1,-15,4,-13,-3,-3,-13
CN(Cc1ccccc1)C(=O)CCC1CCN(S(C)(=O)=O)CC1,-8,·,-12,·,-4,·
CCCCC(=O)NC(c1ccc(Cl)cc1Cl)c1ccc2cccnc2c1O (configuration not stated),92*,·,45,·,7,·
N#CC1=C(N)Oc2cc(N)ccc2C1c1ccccc1Cl (configuration not stated),-5,·,-31,·,-8,·
COc1cc([C@@H]2c3cc4c(cc3[C@@H](O)[C@@H](CO)[C@@H]2CO)OCO4)cc(OC)c1O[Si](C)(C)C(C)(C)C,44,·,·,·,·,·
SMILES,aSyn 5UTR inh,BaF3 tox,KLF5 inh,Ba/F3 V617F tox,IEC-6 cytotox,APP transl inh
O=C(Nc1ccc2ccccc2c1)c1onc2c1CCCC2,-71,4,-133,-4,-1,-206
O=C(/C=C/c1ccco1)Oc1cc(Br)cc(/C=N/NC(=O)c2ccccc2O)c1,96*,0,-5,-4,1,64*
O=C(Cc1csc(Nc2nc(=S)[nH]c3ccccc23)n1)NCCCN1CCN(c2ccccc2F)CC1,92*,9,10,0,0,14
CCCCN(CCCC)C(=S)N/N=C/c1c(C)[nH]n(-c2ccccc2)c1=O,93*,-1,-1,-3,-6,2
Oc1[nH]c2ccccc2c1N=Nc1nc(Nc2ccccc2)nc(N2CCOCC2)n1,-2,-12,-17,-1,1,·
CCOc1cc(N2CCOCC2)c(OCC)cc1NC(=O)CCS(=O)(=O)c1ccc(Cl)cc1,3,1,-7,-2,0,2
COc1ccc(/C=C2\CCc3ccccc3C2=O)cc1CN1CCOCC1,62*,-2,-29,0,-9,·
CC1C/C(=C/c2ccncc2)C(=O)/C(=C/c2ccncc2)C1 (configuration not stated),-107,-2,58,15,22,95*
COc1ccc(O)c(C(=O)CC(=O)c2ccc(F)cc2)c1,73*,2,-121,0,-2,-149

# From PubChem BioAssay
